Source: PubChem (several laboratories)
Tat transport – E. coli Tat transport inhibition; AID 488895; E. coli MC4100 TorA-mCherry Tat export, fluorescence; 0.036% of 340,000 active; inhibition, % at 10 µM;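 active means mean replicate inhibition at least 50% and at least half of replicates individually reaching 50%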;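 further: exported cargo escapes ClpAP degradation while cytoplasmic cargo is degraded and loses fluorescence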
E coli growth-1 – E. coli growth inhibition | Escherichia coli growth, OD600, 23 h; active compounds read low | OD600 absorbance (no concentration beside the values) | 0.21% of 330,000 active | AID 1053175;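 active means OD600 absorbance below the run mean of sample wells minus 3.6 SD, in any replicate, cut at about 0.56 in these data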
AddAB inh – less growth of phage-infected E. coli with AddAB; E. coli expressing H. pylori AddAB, absorbance growth; inhibition, % at 11.9 µM; 0.29% of 330,000 active; AID 435030; in the data active means inhibition above about 12%
phage Ecoli inh – E. coli growth loss with phage present; growth absorbance; inhibition, % at 11.9 µM; 0.26% of 360,000 active; AID 651602; in the data active means inhibition above about 11%
E coli growth-2 – reduces bacterial viability in AddAB counter-screen; E. coli V3065 growth, OD600 absorbance, 18 h; inhibition, % at 11.9 µM; 0.27% of 330,000 active;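 active means inhibition above the campaign's mean inhibition across all tested compounds plus 3 SD, cut at about 9.9% in these data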;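 further: uninfected addAB+ strain grown without phage in ampicillin broth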
A number is an active result; i = inactive; nt = no result given. This is a sample that favours compounds with a hit; in the whole collection about 0.5% have one here.

SMILES	Tat transport	E coli growth-1	AddAB inh	phage Ecoli inh	E coli growth-2
CC(C)CC1CN=C(N)N1CC1CCCN1CC(C)N1CC(Cc2ccccc2)N(CCc2ccc(Cl)c(Cl)c2)C1=N (configuration not stated)	nt	0.2	nt	nt	nt
c1ccc(-c2sc3ccccc3c2-c2ccc(OCCN3CCCCC3)cc2)cc1	i	i	i	i	i
CCOC(=O)N1CCN(C(=O)c2cn(CC)c3cc(N4CCN(C)CC4)c(F)cc3c2=O)CC1	nt	nt	100.5	nt	99.5
S=C(NCc1ccco1)Nc1ccc(Cl)c(Cl)c1	i	0.47	i	i	i
O=C(Nc1nc2c(Cl)cccc2s1)c1ccc([N+](=O)[O-])o1	i	0.5	i	i	i
COc1cc2cccc(OC)c(=O)c2c(OC)c1OC	i	i	i	i	i
CC(C)CC1CN=C(N(C)C)N1CCCCc1ccccc1 (configuration not stated)	nt	i	nt	nt	nt
C=C1c2c(Cl)ccc(O)c2C(O)=C2C(=O)[C@]3(O)C(O)=C(C(N)=O)C(=O)C(N(C)C)C3C(O)C12 (some centres not stated)	nt	0.075	nt	nt	nt
COc1ccccc1OCCn1cc(C=NNC(N)=S)c2ccccc21	nt	i	nt	nt	nt
O=C(Cc1ccccc1)NNC(=S)NC(=O)c1cccs1	nt	0.45	i	i	i
O=C(NC(=S)NNC(=O)c1ccco1)c1ccccc1	i	0.508	i	i	i
CC(=NNC(=O)CCCOc1ccc(Cl)cc1Cl)c1ccc(C)o1	nt	i	nt	nt	nt
Clc1ccc(OCCCNCc2ccccc2)c2ccccc12	i	0.4	i	i	i
CC(=O)Nc1ccc(S(=O)(=O)N2CCN(C(=O)C(=O)c3cccc(C(F)(F)F)c3)CC2)cc1	nt	nt	nt	i	nt
CCC(=NNC(=O)c1ccc2c(c1)OCO2)C12CC3CC(CC(C3)C1)C2	nt	i	nt	nt	nt
CCCCCCCCN1C(CC(=O)O)c2cc(F)ccc2S1(=O)=O (configuration not stated)	nt	i	nt	nt	nt
Cc1ccc(Nc2c(-c3ccccn3)nc3ccc(C)cn23)cc1	i	0.459	i	i	i
O=C(CNC(=S)N(CCCN1CCOCC1)Cc1cccs1)N1CCCC1	i	0.54	i	i	i
O=C1C2C(c3ccc(Cl)cc3)N3C(=O)N(c4cccc(Cl)c4)C(=O)[C@@]3(Cc3ccccc3)C2C(=O)N1C1CCCCC1 (some centres not stated)	nt	i	nt	nt	nt
CC(C)(C)CC(=O)Nc1nnc(C(F)(F)F)s1	i	i	i	i	i
Nc1ncncc1-c1ccc([N+](=O)[O-])cc1	i	0.36	i	i	i
CS(=O)(=O)c1ccc(C(O)C(CF)NC(=O)C(Cl)Cl)cc1 (configuration not stated)	nt	0.06	nt	nt	nt
O=C(/C=C/c1ccc(F)cc1)NC(=S)NNC(=O)c1cnccn1	i	i	i	i	i
O=C(O)c1cn(C2CCCCC2)c2ccccc2c1=O	i	i	i	i	i
CC(C)(C)c1cc[n+](-c2[nH]c(=O)sc2C=NNC(=O)c2ccccc2[O-])cc1	nt	i	nt	nt	nt
SMILES	Tat transport	E coli growth-1	AddAB inh	phage Ecoli inh	E coli growth-2
O=C(NN=CCCc1ccccc1)c1ccccc1	nt	i	nt	nt	nt
COc1ccc2c3c(cccc13)C(=O)N(O)C2=O	i	0.377	i	i	i
CCOC1OC(C(=O)O)=CC(c2coc3ccccc3c2=O)C1CCCO (configuration not stated)	nt	i	nt	nt	nt
Nc1nonc1-n1nnc(C(=O)NN=Cc2cccc(F)c2)c1CN1CCCCCC1	nt	i	nt	nt	nt
Cc1ccc(-c2ccc(C=NNC(=O)C3C(=O)NCC3c3ccccc3)o2)cc1Cl (configuration not stated)	nt	i	nt	nt	nt
CC(C)C(CSc1ccccc1)N1CCN(Cc2ccccc2)CCC1=O (configuration not stated)	nt	i	nt	nt	nt
CCOc1ccc(C2CC=C(C(=O)O)C(c3ccc(Cl)cc3)N2S(=O)(=O)c2ccc(C)cc2)cc1 (configuration not stated)	nt	i	nt	nt	nt
Oc1ccc(Cl)c2cccnc12	i	0.29	nt	i	nt
O=[N+]([O-])c1ccc(C=NN=Cc2ccc([N+](=O)[O-])o2)o1	nt	i	nt	nt	nt
OCCC1CC(O)C(O)[C@]2(Cc3ccccc3CO2)O1 (some centres not stated)	nt	i	nt	nt	nt
COC(=O)c1ccc(C(NC(=O)OCc2ccccc2)C(C)=CC(C)C(=O)NCc2ccc(-c3ccccc3)cc2)cc1 (configuration not stated)	nt	i	nt	nt	nt
O=C(NNc1ccc(Cl)cc1)c1sccc1Cl	i	0.5	i	i	i
O=C(NNC(=S)NC(=O)c1cccnc1)c1ccc(Cl)cc1	i	0.53	i	i	i
CCCCN(C)CCOc1ccccc1OCC	i	0.065	i	i	i
CCn1cc(C(=O)O)c(=O)c2cnc(N3CCN(C(=S)NC(=O)c4ccccc4)CC3)nc21	i	0.41	i	i	i
COc1cccc(-c2cnc(C(O)c3cc(F)cc(Cl)c3)[nH]2)c1 (configuration not stated)	nt	nt	nt	i	nt
Cc1ccc(C(=O)N/C(=C\c2ccc(-c3cccc([N+](=O)[O-])c3)o2)C(=O)NCCCN(C)C)cc1	i	i	i	i	i
Cc1c(Cl)cnn1CC(=O)NC1C(=O)N2C(C(=O)O)=C(CSc3nnnn3C)CSC12 (configuration not stated)	i	0.074	i	i	i
Cc1ccc(C2CC2C(=NO)c2ccc(F)cc2)cc1 (configuration not stated)	nt	i	nt	nt	nt
CCOc1cccc(/C=N/NC(=S)Nc2ccccc2[N+](=O)[O-])c1O	i	nt	i	10.9	i
O=C(Nc1ccccc1SC(=O)c1ccccc1)c1ccccc1	nt	nt	nt	i	nt
C=CCOc1cccc(C(=O)N2CCCC(CCC(=O)NCc3ccccc3F)C2)c1 (configuration not stated)	50.5	i	i	i	i
Nc1ccc2c(c1)N1CCN=C1S2	i	i	i	i	i
